Reference: PubChem BioAssay
Where “and” joins values, the source holds several entries; their conditions need not be identical. Equal entries are not always repeated. For some of these results: Entries with a potency or affinity are not part of this list. Calls of active or inactive are those of the source.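 How the source made its calls, unless noted: active means compounds whose cell count with miR-34 switched on is under 0.7 times the count with it off; inactive means the rest.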

Assays:
[1] = compounds altering circadian rhythm period length – cell-based, LOPAC library, luminescence reporter (AID 2774; call rule not given here;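 further: values are relative to mean of DMSO wells on each plate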); conditions: circadian reporter cells, at 7 µM, actives lie on both sides
[2] = compounds altering viability of human ES cells (AID 493140; call rule not given here;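 further: cells exposed to compounds for four days before counting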); conditions: human embryonic stem cell survival screen; stronger effect = higher value
[3] = P. berghei load reduction in hepatocytes – cell-based, HepG2, luciferase luminescence, HepG2 viability, primary screen (AID 624349; in the data active means parasite load remaining mostly below about 12%, no sharp cut-off; inactive means mostly above about 10%;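 further: 100% = mean of DMSO negative control wells on the same plate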); conditions: P. berghei liver stage in HepG2, luciferase luminescence, concentration not given here; parasite load remaining: stronger effect = lower value; viability: measured here: HepG2 viability without parasites
[4] = system: Hepatitis C virus NS3 helicase; assay: blockers of NS3h binding to ssDNA – biochemical, fluorescence polarization, LOPAC1280 library, primary screen (AID 687035; in the data active means inhibition above about 37%); conditions: Purified HCV NS3 helicase, Cy5-dT15 ssDNA binding fluorescence polarization; stronger effect = higher value; concentration not given here
[5] = compounds altering Cy5-DNA-NS3h complex signal – biochemical, LOPAC1280, artefact control for HCV NS3 helicase inhibitor project (AID 687037; call rule not given here); conditions: Cy5-DNA-NS3h complex fluorescence interference counterscreen
[6] = EMT-state selective cytotoxicity in co-culture – imaging, PC-3E GFP, TEM4-18 mCherry, primary screen (AID 1345086;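 active means compounds killing one labelled cell type while sparing the other, by normalised counts and ratio limits, not self-fluorescent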;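 on all read-outs here: cells exposed to compound for 72 h before imaging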;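 on red/green cell ratio (normalised): normalised mesenchymal count divided by normalised epithelial count so high means epithelial killing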); conditions: PC-3E GFP / TEM4-18 mCherry co-culture, imaging cell counts, at 1 µM; for red/green cell ratio (normalised): actives lie on both sides, counts scaled to control wells, 1 = unselective
[7] = viability loss with induced miR-34 in A549 – imaging, A549 dox-inducible miR-34, nuclei and caspase counts, primary screen (AID 1347080); conditions: A549 miR-34 inducible, Hoechst nuclei count, 48 h
[8] = blockers of cellular phospholipid synthesis – cell-based, LOPAC library, screen 4, primary screen (AID 1347384; call rule not given here); conditions: animal cells, phospholipid biosynthesis inhibition screen; at 10 µM
[9] = MELAS cybrid and Rieske KO viability enhancers – cell-based, MELAS cybrids, Rieske KO mouse fibroblasts, CellTiter-Glo, primary screen (AID 1508586;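 active means mean z-score across replicates of 1.96 or higher in either the MELAS or the Rieske mutant cell line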;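 further: z relative to plate mean and SD of compound and empty wells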); conditions: low glucose
[10] = target: NAD(+) hydrolase SARM1 (Homo sapiens) (UniProt Q6SZW1); assay: blocking NAD cleavage by SARM1 SAM-TIR – cell lysate, NAD-Glo luminescence (AID 1508614;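 active means compound whose remaining NAD level is above about 45 nM, limit read from the data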); conditions: SAM-TIR HEK293T lysate NADase, at 1 µM, stronger effect = higher value
[11] = target: Mitogen-activated protein kinase 7 (Homo sapiens) (UniProt Q13164); assay: Gal4-ERK5 driven luciferase induction – cell-based, HTS, primary screen (AID 1508626;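 active means luciferase signal above three times the same-plate solvent-only control wells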;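 further: luciferase driven by Gal4-ERK5 fusion binding five Gal4 sites before minimal TATA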); conditions: HeLa Gal4-ERK5 transactivation, 18 h, at 5 µM, stronger effect = higher value
[12] = galactose survival enhancers in mitochondrial complex I cybrids – cell-based, galactose medium, ATP luminescence, primary screen (AID 1645843;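 active means z-score of at least 1.8 in each of two replicates, scored against plate mean and spread of sample wells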;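 further: positive z means more ATP and so rescue of galactose-driven cybrid death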); conditions: complex I mutant cybrid cells, 72 h, stronger effect = higher value
[13] = blockers of polyQ-driven CASP3 activation – cell-based (AID 1583); conditions: polyglutamine-induced caspase-3 activation, cell assay; stronger effect = higher value;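 tested at 10 µM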
[14] = yeast 75Q aggregation reduction – 75Q-TubU reporter (AID 1593); conditions: Yeast 75Q polyglutamine aggregation reporter
[15] = restoration of touch response, mutant HTT neurons – whole organism, C. elegans mechanosensory neurons, N-terminal huntingtin (AID 1599); conditions: C. elegans polyQ-huntingtin mechanosensory neurons, stronger effect = higher value
[16] = blockers of cytochrome c efflux from mitochondria – biochemical, purified mitochondria (AID 1603); conditions: stronger effect = lower value;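 further: mouse liver mitochondria challenged with calcium chloride; signal normalized to the plate average as 100%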
[17] = polyglutamine aggregate formation blockers (AID 1604); conditions: polyglutamine-induced protein aggregation inhibition assay; stronger effect = higher value; tested at 2.5 µM
[18] = glutamate transport activators, MN-1 cells, MN-1 cell line (AID 1612); conditions: MN-1 motor neuron cells, stronger effect = higher value;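 further: tested at 1 µM final; 0% = mean of DMSO vehicle wells on each plate; positive means more glutamate uptake than control and negative means less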
[19] = GFP-Q80 aggregate reduction, neuronal-like cells, cell-based, NGF-treated PC12, GFPQ80 (AID 1614); conditions: PC12 NGF-treated GFP-polyQ80 inclusion reduction;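 further: lower means fewer inclusions and 0 means no inclusions at all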
[20] = 75Q-TubH aggregate inhibition, S. cerevisiae, yeast (AID 1616); conditions: S. cerevisiae 75Q-TubH polyglutamine aggregation suppression; stronger effect = higher value
[21] = measured here: epithelial PC-3E GFP cell survival
[22] = measured here: mesenchymal TEM4-18 mCherry cell survival
[23] = stronger effect = lower value, cell number ratio, induced over uninduced
[24] = measured here: relative caspase fold change +Dox/-Dox
[25] = measured here: total cells with miR-34 induction, stronger effect = lower value
[26] = measured here: total cells without miR-34 induction
[27] = MELAS cybrid survival, CellTiter-Glo 48 h, stronger effect = higher value
[28] = Rieske KO mouse fibroblast survival, CellTiter-Glo 72 h

Mitogen-activated protein kinase 7 (Homo sapiens), sequence (Q13164 whole entry, looked up, the tested form may be a part): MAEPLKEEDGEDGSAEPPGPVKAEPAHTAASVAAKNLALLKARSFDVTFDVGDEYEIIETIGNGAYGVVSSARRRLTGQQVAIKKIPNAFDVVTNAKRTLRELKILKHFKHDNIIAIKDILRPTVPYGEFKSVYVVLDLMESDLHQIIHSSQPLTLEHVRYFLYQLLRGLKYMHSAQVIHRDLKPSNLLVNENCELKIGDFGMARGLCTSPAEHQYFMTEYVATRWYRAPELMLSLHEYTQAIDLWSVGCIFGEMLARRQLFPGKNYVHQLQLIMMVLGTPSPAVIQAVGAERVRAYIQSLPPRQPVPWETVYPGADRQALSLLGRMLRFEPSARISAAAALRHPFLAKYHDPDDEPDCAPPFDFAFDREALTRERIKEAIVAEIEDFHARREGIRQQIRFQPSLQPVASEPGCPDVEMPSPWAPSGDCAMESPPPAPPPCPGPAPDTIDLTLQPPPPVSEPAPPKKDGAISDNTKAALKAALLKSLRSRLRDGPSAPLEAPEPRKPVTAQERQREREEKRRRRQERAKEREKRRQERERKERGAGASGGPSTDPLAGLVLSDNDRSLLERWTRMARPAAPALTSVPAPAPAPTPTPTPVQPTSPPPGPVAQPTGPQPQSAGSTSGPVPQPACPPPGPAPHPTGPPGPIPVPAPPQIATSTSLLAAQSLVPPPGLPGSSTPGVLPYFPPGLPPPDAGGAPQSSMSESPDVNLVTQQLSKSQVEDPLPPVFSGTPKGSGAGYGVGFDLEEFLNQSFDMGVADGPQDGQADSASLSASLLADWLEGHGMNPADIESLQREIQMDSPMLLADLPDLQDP
NAD(+) hydrolase SARM1 (Homo sapiens), sequence (Q6SZW1 whole entry, looked up, the tested form may be a part): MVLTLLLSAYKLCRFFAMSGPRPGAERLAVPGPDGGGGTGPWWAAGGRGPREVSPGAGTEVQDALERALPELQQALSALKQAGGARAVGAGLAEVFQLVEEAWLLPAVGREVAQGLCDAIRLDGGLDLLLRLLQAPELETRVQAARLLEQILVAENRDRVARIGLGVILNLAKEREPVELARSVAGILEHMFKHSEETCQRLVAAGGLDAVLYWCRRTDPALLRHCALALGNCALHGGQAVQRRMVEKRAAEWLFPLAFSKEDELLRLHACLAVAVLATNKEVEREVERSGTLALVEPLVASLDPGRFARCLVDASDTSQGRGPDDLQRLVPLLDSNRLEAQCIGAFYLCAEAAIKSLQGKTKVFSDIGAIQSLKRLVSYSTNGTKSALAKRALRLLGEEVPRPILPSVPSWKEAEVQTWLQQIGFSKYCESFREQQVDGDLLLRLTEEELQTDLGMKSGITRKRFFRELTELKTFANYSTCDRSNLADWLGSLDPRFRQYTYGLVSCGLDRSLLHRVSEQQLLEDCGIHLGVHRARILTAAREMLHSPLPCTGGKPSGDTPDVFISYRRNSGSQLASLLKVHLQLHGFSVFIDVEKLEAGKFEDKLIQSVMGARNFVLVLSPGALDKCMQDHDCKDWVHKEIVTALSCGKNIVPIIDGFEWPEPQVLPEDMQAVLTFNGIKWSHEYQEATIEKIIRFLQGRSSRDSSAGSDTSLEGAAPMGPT

SMILES: CC(=O)c1ccc(S(=O)(=O)NC(=O)NC2CCCCC2)cc1
- period change [1]: -0.09 h (inactive)
- survival [2]: 14 (inactive)
- parasite load remaining [3]: 38.7% (inactive) and 91.1% (inactive) and 69.3% (inactive)
- viability [3]: 49.8% and 90.7% and 105%
- inhibition [4]: -2% (inactive)
- fluorescence ratio (interference) [5]: 1 (inactive)
- red/green cell ratio (normalised) [6]: 0.86 (inactive)
- normalised cell number [6, 21]: 0.99
- normalised cell number [6, 22]: 0.85
- fold change [7, 23]: 1.04 (inactive) and 0.892 (inactive) and 0.85 (inactive)
- fold change [7, 24]: 2.43 and 1.31 and 5.06
- cell count [7, 25]: 10800 and 8720 and 11600
- cell count [7, 26]: 10400 and 9780 and 13600
- outcome [8]: inactive
- z-score [9, 27]: 0.0376 (inactive)
- z-score [9, 28]: -0.115
- remaining NAD [10]: 10 nM (inactive)
- luciferase signal [11]: 44 AU (inactive)
- z-score [12]: 0.71 (inactive)

SMILES: CC[C@H]1OC(=O)[C@H](C)[C@@H](O[C@H]2C[C@@](C)(OC)[C@@H](O)[C@H](C)O2)[C@H](C)[C@@H](O[C@@H]2O[C@H](C)C[C@H](N(C)C)[C@H]2O)[C@](C)(O)C[C@@H](C)[C@@H]2N[C@@H](COCCOC)O[C@H]([C@H]2C)[C@]1(C)O
- parasite load remaining [3]: 193% (inactive) and 158% (inactive) and 59.8% (inactive)
- viability [3]: 113% and 86.5% and 194%
- red/green cell ratio (normalised) [6]: 0.74 (inactive)
- normalised cell number [6, 21]: 1.25
- normalised cell number [6, 22]: 0.93
- fold change [7, 23]: 0.867 (inactive) and 0.854 (inactive)
- fold change [7, 24]: 0.963 and 2.6
- cell count [7, 25]: 8760 and 11500
- cell count [7, 26]: 10100 and 13500
- z-score [9, 27]: -1.14 (inactive)
- z-score [9, 28]: -0.393
- remaining NAD [10]: 10 nM (inactive)
- luciferase signal [11]: 44 AU (inactive)

SMILES: N=C(N)SCCN
- period change [1]: -0.04 h (inactive)
- inhibition [4]: -3% (inactive)
- fluorescence ratio (interference) [5]: 1 (inactive)
- red/green cell ratio (normalised) [6]: 0.88 (inactive)
- normalised cell number [6, 21]: 1.12
- normalised cell number [6, 22]: 0.98
- fold change [7, 23]: 0.958 (inactive) and 1.11 (inactive)
- fold change [7, 24]: 2.51 and 0.757
- cell count [7, 25]: 9240 and 6110
- cell count [7, 26]: 9640 and 5490
- outcome [8]: inactive
- luciferase signal [11]: 96 AU (inactive)
- z-score [12]: -0.855 (inactive)

SMILES: COc1cccc2c1C(=O)c1c(O)c3c(c(O)c1C2=O)C[C@@](O)(C(=O)CO)C[C@@H]3OC1C[C@H](N)[C@H](O)[C@H](C)O1 (some centres undefined)
- parasite load remaining [3]: 18.8% (inactive)
- viability [3]: 53.1%
- red/green cell ratio (normalised) [6]: 2.27 (inactive)
- normalised cell number [6, 21]: 0.17
- normalised cell number [6, 22]: 0.39
- fold change [7, 23]: 0.907 (inactive)
- fold change [7, 24]: 1.04
- cell count [7, 25]: 1130
- cell count [7, 26]: 1250

SMILES: CC(C)CC(N)=O
- red/green cell ratio (normalised) [6]: 0.8 (inactive)
- normalised cell number [6, 21]: 1.07
- normalised cell number [6, 22]: 0.86
- fold change [7, 23]: 0.906 (inactive) and 0.908 (inactive)
- fold change [7, 24]: 0.955 and 0.851
- cell count [7, 25]: 8450 and 8440
- cell count [7, 26]: 9330 and 9300
- z-score [9, 27]: -0.0903 (inactive)
- z-score [9, 28]: -0.199
- remaining NAD [10]: 10 nM (inactive)

SMILES: Nc1nc(NC2CC2)c2ncn(C3C=C[C@@H](CO)C3)c2n1 (some centres undefined)
- red/green cell ratio (normalised) [6]: 1.14 (inactive)
- normalised cell number [6, 21]: 1.1
- normalised cell number [6, 22]: 1.26
- fold change [7, 23]: 0.995 (inactive)
- fold change [7, 24]: 0.706
- cell count [7, 25]: 8880
- cell count [7, 26]: 8920

SMILES: c1ccc(C2CN3CCSC3=N2)cc1 (centres undefined)
- period change [1]: 0.075 h (inactive)
- survival [2]: 5.17 (inactive) and 92.1 (inactive)
- parasite load remaining [3]: 183% (inactive) and 71.5% (inactive)
- viability [3]: 108% and 76.2%
- inhibition [4]: -2% (inactive)
- fluorescence ratio (interference) [5]: 1 (inactive)
- red/green cell ratio (normalised) [6]: 1.29 (inactive) and 1 (inactive)
- normalised cell number [6, 21]: 0.85 and 1.04
- normalised cell number [6, 22]: 1.1 and 1.05
- fold change [7, 23]: 0.894 (inactive) and 0.914 (inactive) and 0.823 (inactive)
- fold change [7, 24]: 2.54 and 0.996 and 1.2
- cell count [7, 25]: 8980 and 9120 and 8770
- cell count [7, 26]: 10000 and 9980 and 10700
- outcome [8]: inactive
- z-score [9, 27]: 0.49 (inactive)
- z-score [9, 28]: 0.36
- remaining NAD [10]: 10 nM (inactive)
- z-score [12]: 0.64 (inactive)

SMILES: O=C(O)c1ccccc1
- parasite load remaining [3]: 29.9% (inactive)
- viability [3]: 83.9%
- red/green cell ratio (normalised) [6]: 1.1 (inactive)
- normalised cell number [6, 21]: 1.23
- normalised cell number [6, 22]: 1.35
- fold change [7, 23]: 0.957 (inactive) and 0.932 (inactive)
- fold change [7, 24]: 0.544 and 1.69
- cell count [7, 25]: 8250 and 11300
- cell count [7, 26]: 8620 and 12100
- z-score [9, 27]: -0.248 (inactive)
- z-score [9, 28]: -0.209
- remaining NAD [10]: 10 nM (inactive)
- luciferase signal [11]: 36 AU (inactive)

SMILES: CC1=CC(=O)NS(=O)(=O)O1
- red/green cell ratio (normalised) [6]: 1.16 (inactive)
- normalised cell number [6, 21]: 0.89
- normalised cell number [6, 22]: 1.03
- fold change [7, 23]: 0.852 (inactive) and 0.934 (inactive)
- fold change [7, 24]: 0.799 and 0.672
- cell count [7, 25]: 7390 and 8400
- cell count [7, 26]: 8680 and 8990
- z-score [9, 27]: -0.393 (inactive)
- z-score [9, 28]: -0.0842
- remaining NAD [10]: 10 nM (inactive)

SMILES: CC1(C)C2CCC1(CS(=O)(=O)O)C(=O)/C2=C\c1ccc(/C=C2\C(=O)C3(CS(=O)(=O)O)CCC2C3(C)C)cc1
- red/green cell ratio (normalised) [6]: 0.78 (inactive)
- normalised cell number [6, 21]: 1.44
- normalised cell number [6, 22]: 1.12
- fold change [7, 23]: 0.905 (inactive)
- fold change [7, 24]: 1.03
- cell count [7, 25]: 8090
- cell count [7, 26]: 8940

SMILES: CC(C)Cc1ccc([C@H](C)C(=O)O)cc1
- period change [1]: -0.055 h (inactive)
- survival [2]: 6.58 (inactive)
- parasite load remaining [3]: 89.2% (inactive)
- viability [3]: 95.1%
- inhibition [4]: -6% (inactive)
- fluorescence ratio (interference) [5]: 0.9 (inactive)
- red/green cell ratio (normalised) [6]: 0.85 (inactive)
- normalised cell number [6, 21]: 0.93
- normalised cell number [6, 22]: 0.79
- fold change [7, 23]: 1.1 (inactive) and 0.885 (inactive)
- fold change [7, 24]: 1.11 and 1.2
- cell count [7, 25]: 10400 and 9190
- cell count [7, 26]: 9420 and 10400
- outcome [8]: inactive
- z-score [9, 27]: 0.343 (inactive)
- z-score [9, 28]: -0.398
- remaining NAD [10]: 26 nM (inactive)
- z-score [12]: 0.53 (inactive)

SMILES: C[C@@H]1CC2C3CCC4=CC(=O)C=C[C@]4(C)[C@@]3(F)[C@@H](O)C[C@]2(C)[C@@]1(O)C(=O)CO (some centres undefined)
- inhibition [13]: -20.4%
- score [14]: 1.07
- rescue above control [15]: -7.18
- cytochrome c release ratio [16]: 0.84
- inhibition of aggregation [17]: 31.7%
- glutamate uptake change [18]: 53.3%
- inclusion score [19]: 2
- aggregation suppression score [20]: 1.35
- parasite load remaining [3]: 152% (inactive) and 64.1% (inactive)
- viability [3]: 77.2% and 87.1%
- red/green cell ratio (normalised) [6]: 1.24 (inactive)
- normalised cell number [6, 21]: 1.34
- normalised cell number [6, 22]: 1.66
- fold change [7, 23]: 0.825 (inactive)
- fold change [7, 24]: 2.2
- cell count [7, 25]: 7310
- cell count [7, 26]: 8850
